About 60 (0.1%) of roughly 59,000 compounds were called active. No rule for the calls is given here. The full list was thinned out, with actives kept by preference.
Assay: qHTS Assay for Spectroscopic Profiling in A488 Spectral Region
Details: compound autofluorescence
Description: NIH Molecular Libraries Screening Centers Network [MLSCN]
NIH Chemical Genomics Center [NCGC]
Occasionally, the artifactual effect may originate from the compounds own spectral or other biophysical properties which generally tend to track its assay concentration. Pre-screening/profiling the library with respect to the compounds spectral properties should help one exclude false positives early on. While the most informative fluorescent profiling data set is obtained by performing a full excitation and emission scan of each well by using a monochromator-based plate reader, such an approach is practical only on a very limited scale as scanning each well requires long time. An alternative approach, applied here, is to perform plate reader scans using selected excitation and emission wavelength pairs to generate a multidimensional relational database that correlates compound concentration and the respective relative fluorescence intensity at a given wavelength set. A standard curve of Alexa 488 (A488) present on each plate as six-point concentration series, was used to compute a normalized fluorescence response, termed dye-equivalent concentration, for each compound at each concentration.
NCGC Assay Protocol Summary:
100 mM Tris buffer, pH 8.0
The wells in columns 1 through 4 of a Kalypsys polypropylene 1536-well compound plate were filled with standard solutions of fluorophore corresponding to the spectral region of interest. Solutions of A488 were placed in the following wells: Y1, Z1: 3 mM, Y2, Z2: 300 uM, Y3, Z3: 30 uM, Y4, Z4: zero (DMSO), AA1, AB1: 3 uM, AA2, AB2: 900 nM, AA3, AB3: 300 nM, AA4, AB4: zero (DMSO).
Six uL of buffer were dispensed to 1536-well Greiner black plates. Compounds and dye standards (23 nL) were transferred via Kalypsys PinTool. The plates were incubated for 15 min at room temperature, and then read on ViewLux (Perkin-Elmer) High-throughput CCD imager using 480 nm and 540 nm excitation and emission filter set.
Keywords: NIH Roadmap, MLSCN, MLI, MLSMR, qHTS, NCGC, A488, A-488, Fluorescent Profiling.

[1] = max dye equivalency: Compound Type: qHTS ECL - SigmaAldrich, active compounds read high unless noted, outcome: dye equivalency, Compound Type: qHTS ECL - MLSMR unless noted

For `CC(Sc1sc(=S)sc1SC(C)C(=O)O)C(=O)O` (configuration not stated), the outcome [1] was “inactive”.
With `N#Cc1ccc(CN2CCCC3(CCN(C(=O)c4ccco4)CC3)C2)cc1` the outcome [1] was “inactive [dye equivalency, Compound Type: qHTS ECL - Pharmacopeia]”.
With `CC[C@H](c1ccccc1)c1cc(C(C)(C)C)cc(C(C)(C)C)c1O` the outcome [1] was “inactive [dye equivalency, Compound Type: qHTS ECL - NCI]”.
With `O=c1c(-c2ccc(F)cc2)nc2cnc(N3CCOCC3)nc2n1-c1ccccc1` the outcome [1] was “inactive [dye equivalency, Compound Type: qHTS ECL - Pharmacopeia]”.
For `CCc1nc(C)cn1S(=O)(=O)c1cc(OC)c(C)cc1C`, the outcome [1] was “inactive”.
For `c1n[nH]c(NCc2ccc3c(c2)OCO3)n1`, the outcome [1] was “inactive”.
For `Cc1ccccc1C(OCC(O)CN1CCCCC1CCO)c1ccccc1` (configuration not stated), the outcome [1] was “inactive”.
For `CCN(Cc1nc2ccccc2c(=O)[nH]1)Cc1cc(=O)oc2cc(C)c(C)cc12`, the outcome [1] was “inactive”.
In the case of `O=C(O)C1CCCCC1C(=O)Nc1ccc(Cl)cc1` (configuration not stated), the outcome [1] was “inactive [dye equivalency, Compound Type: qHTS ECL - DPISMR]”.
With `O=c1c(-c2ccc(F)cc2)nc2cncnc2n1-c1ccccc1` the outcome [1] was “inactive [dye equivalency, Compound Type: qHTS ECL - Pharmacopeia]”.
With `CCC(=O)Nc1cccc(NC(=O)CSc2nnc(-c3ccc(NS(C)(=O)=O)cc3)n2C)c1` the outcome [1] was “inactive”.
For `COc1cc(OC)cc(C(=O)Nc2ccc(-c3nc4ccccc4o3)c(O)c2)c1`, the outcome [1] was “inactive”.
In the case of `O=c1c(CCc2ccccc2)nc2cnc(N3CCNCC3)nc2n1Cc1cccs1`, the outcome [1] was “inactive [dye equivalency, Compound Type: qHTS ECL - Pharmacopeia]”.
In the case of `COCCn1c(=O)c(-c2ccc(OC)cc2)nc2cnc(Oc3cccc(Cl)c3)nc21`, the outcome [1] was “inactive [dye equivalency, Compound Type: qHTS ECL - Pharmacopeia]”.
For `Cc1ccc2[nH]c(=O)c(-c3nc4c(C)cccn4c3NCc3ccco3)cc2c1`, the outcome [1] was “inactive”.
With `Cc1ccc(C(=O)NC2CC(C)(C)NC(C)(C)C2)c(C)c1` the outcome [1] was “inactive”.
With `Cc1cc(C)c2c(c1)c(C)cc1nnc(SCC(=O)NCc3ccco3)n12` the outcome [1] was “inactive”.
With `Cc1cnc(CNc2cc(-c3c(C)noc3C)ncn2)cn1` the outcome [1] was “inactive [dye equivalency, Compound Type: qHTS ECL - Pharmacopeia]”.
With `O=c1cnc2cnc(Nc3ccccc3)nc2n1Cc1ccc(F)cc1` the outcome [1] was “inactive [dye equivalency, Compound Type: qHTS ECL - Pharmacopeia]”.
In the case of `FC(F)(F)c1cccc(Nc2ncnc3ccccc23)c1`, the outcome [1] was “inactive [dye equivalency, Compound Type: qHTS ECL - DPISMR]”.
With `O=C(Nc1nn(Cc2ccccc2F)cc1Br)c1cccs1` the outcome [1] was “inactive [dye equivalency, Compound Type: qHTS ECL - DPISMR]”.
For `c1cncc(-c2nc(N3CCNCC3)c3ccccc3n2)c1`, the outcome [1] was “inactive [dye equivalency, Compound Type: qHTS ECL - Pharmacopeia]”.
In the case of `O=C(CCS(=O)(=O)c1cccc2nonc12)NCCc1ccccc1Cl`, the outcome [1] was “inactive”.
For `CCCc1nc2ccccc2c(C(=O)OCc2nnc(-c3cc(OC)c(OC)c(OC)c3)o2)c1CC`, the outcome [1] was “inactive”.
With `O=C(c1ccco1)N1CCN(CC(=O)N(C2CCCCC2)C2CCS(=O)(=O)C2)CC1` (configuration not stated) the outcome [1] was “inactive”.
With `c1ccc(-c2cn3cccnc3n2)cc1` the outcome [1] was “inactive”.
With `CN(C)c1ccc(CNC23CN4CN(CN(C4)C2)C3)cc1` the outcome [1] was “inactive [dye equivalency, Compound Type: qHTS ECL - DPISMR]”.
In the case of `CCNC(=O)CN(c1ccc(C)cc1)S(=O)(=O)c1ccc(SC)cc1`, the outcome [1] was “inactive”.
With `NC(=O)CSC1=Nc2ccccc2C2=NC(CCC(=O)NCc3ccc(F)cc3)C(=O)N12` (configuration not stated) the outcome [1] was “inactive [dye equivalency, Compound Type: qHTS ECL - DPISMR]”.
In the case of `COc1ccc(OCC(=O)OCCN(C)C)cc1`, the outcome [1] was “inactive”.
In the case of `COc1ccccc1CNc1cc(-c2ccccc2CN(C)C)ncn1`, the outcome [1] was “inactive [dye equivalency, Compound Type: qHTS ECL - Pharmacopeia]”.
For `CCOc1ccc(NC(=O)Nc2ccc(N(C)C(C)=O)cc2)cc1`, the outcome [1] was “inactive [dye equivalency, Compound Type: qHTS ECL - DPISMR]”.
In the case of `COc1ccc(OC)c(CN2C(=O)CCC2(C)C(=O)NC2CCCCCC2)c1` (configuration not stated), the outcome [1] was “inactive”.
For `CCc1nnc(NC(=O)CSc2nnc(COc3ccc(C#N)cc3)n2-c2ccccc2)s1`, the outcome [1] was “inactive”.
With `CNC(=O)NCCN1CCCC1=O` the outcome [1] was “inactive”.
In the case of `Cn1c(=O)c(CCc2ccccc2)nc2cnc(Nc3ccccc3)nc21`, the outcome [1] was “inactive [dye equivalency, Compound Type: qHTS ECL - Pharmacopeia]”.
With `CCCCCN(C(=O)NC(=O)Nc1ccccc1OC)S(C)(=O)=O` the outcome [1] was “inactive”.
With `Cn1c(=O)[nH]c(=O)c2c1nc(NCCCn1ccnc1)n2Cc1cccc(Br)c1` the outcome [1] was “inactive [dye equivalency, Compound Type: qHTS ECL - DPISMR]”.
For `CCCN1C(=O)C(NS(=O)(=O)c2ccc(N)cc2)(C(F)(F)F)C(C(=O)OC)=C1C` (configuration not stated), the outcome [1] was “inactive [dye equivalency, Compound Type: qHTS ECL - DPISMR]”.
In the case of `Cc1ccc(NC2=NC(c3ccccc3)n3c(nc(C)cc3=O)N2)cc1` (configuration not stated), the outcome [1] was “inactive [dye equivalency, Compound Type: qHTS ECL - DPISMR]”.
In the case of `CN(Cc1ccco1)c1cc(-c2ccccc2C(F)(F)F)ncn1`, the outcome [1] was “inactive [dye equivalency, Compound Type: qHTS ECL - Pharmacopeia]”.
With `CCOC(=O)C1(Cc2ccc(O)cc2)NC(c2ccccc2F)C2C(=O)N(C)C(=O)C21` (configuration not stated) the outcome [1] was “inactive”.
With `CCOc1cc(S(=O)(=O)NC2CC(C)(C)NC(C)(C)C2)ccc1F` the outcome [1] was “inactive [dye equivalency, Compound Type: qHTS ECL - DPISMR]”.
In the case of `Cc1noc(C)c1S(=O)(=O)Nc1ccc(C(=O)O)cc1`, the outcome [1] was “inactive [dye equivalency, Compound Type: qHTS ECL - DPISMR]”.
For `CCCOP(=O)(c1ccc(N(C)C)cc1)C(O)c1cc(OC)c(OC)c(OC)c1` (configuration not stated), the outcome [1] was “inactive [dye equivalency, Compound Type: qHTS ECL - DPISMR]”.
With `COc1ccccc1-c1nc(NCc2cccs2)c2ccccc2n1` the outcome [1] was “inactive [dye equivalency, Compound Type: qHTS ECL - Pharmacopeia]”.
For `CC(=O)N1CCC(C(=O)Nc2nc(-c3ccccc3)ns2)CC1`, the outcome [1] was “inactive [dye equivalency, Compound Type: qHTS ECL - DPISMR]”.
With `N#Cc1cccc(-c2ccc3ncnc(NCc4cccs4)c3c2)c1` the outcome [1] was “inactive [dye equivalency, Compound Type: qHTS ECL - Pharmacopeia]”.
For `COc1ncc2nc(-c3ccc(Cl)cc3)c(=O)n(-c3ccccc3)c2n1`, the outcome [1] was “inactive [dye equivalency, Compound Type: qHTS ECL - Pharmacopeia]”.
With `COc1ccc2c3c(c(=O)oc2c1OCC(=O)C(C)(C)C)CCCC3` the outcome [1] was “inactive [dye equivalency, Compound Type: qHTS ECL - DPISMR]”.
In the case of `CCOc1ccccc1-n1c(SCC(=O)N2CCCC2)nnc1-c1ccoc1C`, the outcome [1] was “inactive”.
With `CCOC(=O)N1CCC(NC(=O)CN2C(=O)COc3ccc(C(C)(C)C)cc32)CC1` the outcome [1] was “inactive [dye equivalency, Compound Type: qHTS ECL - DPISMR]”.
In the case of `CC1(C)CC(=O)C=C(NCc2ccncc2)C1`, the outcome [1] was “inactive”.
With `Oc1ccc2ccccc2c1C=NCc1c(O)ccc2ccccc12` the outcome [1] was “inactive [dye equivalency, Compound Type: qHTS ECL - NCI]”.
With `COc1cccc(NS(=O)(=O)c2ccc3[nH]cc(C(=O)NCCCOC(C)C)c(=O)c3c2)c1` the outcome [1] was “inactive”.
In the case of `O=c1c2c(nc3n1CCCCC3)sc1c(O)cccc12`, the outcome [1] was “inactive”.
With `O=C(CN1CCN(c2ccc(F)cc2)CC1)Nc1cccc(C(F)(F)F)c1` the outcome [1] was “inactive [dye equivalency, Compound Type: qHTS ECL - DPISMR]”.
For `CCc1c(C)nc(N)n2c(SCC(=O)N3CCN(c4ccccc4)CC3)nnc12`, the outcome [1] was “inactive”.
With `O=C(Nc1cccc(F)c1)N1CCC2(CC1)CCN(S(=O)(=O)c1ccccc1)CC2` the outcome [1] was “inactive [dye equivalency, Compound Type: qHTS ECL - Pharmacopeia]”.
With `COc1ccc(-c2nnc(SCC(=O)c3ccco3)n2-c2ccccc2)cc1` the outcome [1] was “inactive”.
With `CCn1c(SCC(=O)NCC2CCCO2)nc2cc(S(=O)(=O)N3CCCCC3)ccc21` (configuration not stated) the outcome [1] was “inactive”.
For `O=c1c(-c2cccs2)nc2cnc(Oc3ccccc3)nc2n1-c1ccccc1`, the outcome [1] was “inactive [dye equivalency, Compound Type: qHTS ECL - Pharmacopeia]”.
With `COCCn1c(=O)c(-c2cccc(F)c2)nc2cncnc21` the outcome [1] was “inactive [dye equivalency, Compound Type: qHTS ECL - Pharmacopeia]”.
In the case of `CCCn1c(SCC(N)=O)nnc1C(C)C`, the outcome [1] was “inactive”.
With `C=CCNC(=O)CCCC(=O)NCC=C` the outcome [1] was “inactive [dye equivalency, Compound Type: qHTS ECL - DPISMR]”.
For `CN1CCN2c3ccccc3Cc3ccccc3[C@@H]2C1`, the outcome (dye equivalency, Compound Type: qHTS ECL - Prestwick) was “inactive” and the outcome (dye equivalency, Compound Type: qHTS ECL - SigmaAldrich) was “inactive”.
In the case of `CSc1nc(O)c(Cc2ccccc2)c(=O)[nH]1`, the outcome [1] was “inactive”.
For `O=C(Cn1c(-c2ccc(Cl)cc2)noc1=O)N1CCN(c2ccccc2F)CC1`, the outcome [1] was “inactive”.
In the case of `CCN(Cc1cc2cc(C)ccc2[nH]c1=O)S(=O)(=O)c1ccccc1`, the outcome [1] was “inactive”.
In the case of `CCCCOc1ccc(Cl)cc1CSc1nncn1N`, the outcome [1] was “inactive [dye equivalency, Compound Type: qHTS ECL - DPISMR]”.
With `O=c1cc(-c2ccccc2)[nH]c2nc(Cl)ccc12` the outcome [1] was “inactive [dye equivalency, Compound Type: qHTS ECL - SigmaAldrich]”.
